p53 reactivation = restores transcriptional activity of mutant p53; H1299 p53-A138V BP100-luciferase reporter, luminescence, 24 h; Potency, µM (doses to about 92.2 µM), without a hit: top-dose activity change, positive = activation, usual class: activators; 320,000 compounds, 0.063% hits; also: % of control where 0% means no effect; nearly all actives have a fitted effect of over 45% in size
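p53-null H1299 cells stably carrying temperature-sensitive p53-A138V and a BP100-luciferase reporter were pinned with compounds (4-point, 1:5 series) and held 24 hrs at 37 deg C. Luminescence was read 10 min after detection reagent.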
Rab9 prom act = activators of Rab9 promoter | Huh7 Rab9 promoter-luciferase reporter, luminescence, 24 h | Potency, µM (series often up to 9.22 µM), inactives show at the highest dose activation, negative = inhibition, usual class: activators | 320,000 compounds, 2.8% hits | AID 485297; also: % of control where 0% means no effect; nearly all actives have a fitted effect of over 60% in size
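Huh7 cells stably carrying Rab9 promoter–luciferase reporter, plated 1500 cells/well, compound added after 2 h and incubated 24 h at 37 °C; luciferase luminescence then read after 10 min with detection reagent.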
NPC1 prom act = NPC1 promoter activation. Huh7 NPC1 promoter luciferase reporter, 24 h. Potency, µM (series often up to 9.22 µM), for the others: at the top dose activation, actives largely listed as activators. 320,000 compounds, 2.4% hits; also: % of control where 0% means no effect; nearly all actives have a fitted effect of over 60% in size
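Huh7 reporter cells (NPC1 promoter driving luciferase) are dosed with compound for 24 h at 37 °C, 5% CO2; luciferase detection reagent is then added and luminescence measured after 10 min at ambient temperature.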
ELG1 genotoxic = genotoxicity induction in ELG1-luciferase HEK293T cells; 330,000 compounds, 1.3% hits; AID 504466; HEK293T ELG1-luciferase reporter, luminescence, 16 h; Potency, µM (series often up to 46 µM), inactives show top-dose activity change, positive = activation, most hits filed as activators; also: % of control where 0% means no effect; nearly all actives have a fitted effect of over 60% in size
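ELG1-luciferase HEK293T cells, 2,000/well; compound pinned in; 16 hr, 37 °C, 5% CO2; ONE-Glo, 30 min RT; luminescence on CCD imager.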
FLuc counter = counter-screen for miR-21 project: firefly luciferase inhibitors or activators; P08659; purified FLuc, Km substrates, luminescence inhibition; Potency, µM (series often up to 57.5 µM), inactives show top-dose activity change, negative = inhibition, most hits filed as inhibitors; 360,000 compounds, 6.9% hits; AID 588342;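 also: plate controls were vehicle for no effect and reference inhibitor for full effect; nearly all actives have a fitted effect of over 55% in size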
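Biochemical qHTS of compounds, final roughly 60 µM downward over six points, against 10 nM purified firefly luciferase using Km concentrations of substrates (10 uM D-luciferin, 10 uM ATP) in Tris acetate pH 7.5 buffer; luminescence output.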
SMN2 splice enh = increases expression of the SMN2 splice variant; HEK293 SMN2-luciferase splicing reporter, luminescence, 30-36 h; Potency, µM (titrated, usually from 46.1 µM), inactives show at the top dose activity change, positive = activation, hits mostly activators; 210,000 compounds, 2.8% hits; AID 1458; also: % of control where 0% means no effect; nearly all actives have a fitted effect of over 55% in size
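qHTS luciferase splicing reporter: luminescence rises when SMN2 exon 7 is included in transfected HEK293 cells. Compound exposure lasted 30-36 h at 37C, with 4.5 mM final sodium butyrate as control, followed by a ONE-Glo read.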
An asterisk follows results filed as active; ? = inconclusive; / = no result given; [ ] = dose if it differs, or a comment. The list is not random: actives were taken first. Their share in the collection is about 7.3%. Calls follow the shape of the dose curve; as a rule, active = well fitted curve in the direction sought with a large enough effect; inconclusive = small, poorly fitted or top-dose-only effect, or another doubt; inactive = no such curve, though single readings can be large; an effect the other way counts as inactive or inconclusive. Potency is read from the fitted curve at half-maximal effect.

SMILES	p53 reactivation	Rab9 prom act	NPC1 prom act	ELG1 genotoxic	FLuc counter	SMN2 splice enh
CC1(C)C(O)CC(=O)[C@]2(C)C1CC(=O)[C@]1(C)C2CC[C@@]2(C)C(c3ccoc3)OC(=O)C3O[C@@]321 (some centres undefined)	/	/	/	/	/	-0.4%
Cc1nn(-c2ccccc2)c(Cl)c1/C=N\NC(=O)c1cnccn1	15.8%	21.7%	16.2%	14.0%	6.01µM*	?
CC(C)(C)NC[C@H](O)c1cc(Cl)c(N)c(Cl)c1	/	/	/	/	/	2.7%[20.6 µM]
COc1ccc(C/C(=N\OC(C)=O)c2ccc(OC)cc2)cc1	0.1%	14.7%	14.2%	0.7%	0.601µM*	/
C/C(=N\OC(=O)NC(C)C)c1sc(-c2ccccc2)nc1C	10.4%	?	3.98µM*	6.1%	?	21.1%
Brc1ccc(-c2csc(N3CCCCC3)n2)cc1	/	5.4%	0.8%	/	9.53µM*	/
